{"source": "PubChem BioAssay AID504905", "about": "(The Scripps Research Institute Molecular Screening Center, 2011)", "note": "The list shows a part of the results. A number with no mark means an inactive call. Calls of active or inactive are those of the source. Cut-off read from the data, not from the text of the source: active = activation above about 17%; inactive = the rest.", "data": [{"molecular_target": "5-hydroxytryptamine receptor 5A (Homo sapiens) (UniProt P47898)", "sequence (P47898 whole entry, looked up)": "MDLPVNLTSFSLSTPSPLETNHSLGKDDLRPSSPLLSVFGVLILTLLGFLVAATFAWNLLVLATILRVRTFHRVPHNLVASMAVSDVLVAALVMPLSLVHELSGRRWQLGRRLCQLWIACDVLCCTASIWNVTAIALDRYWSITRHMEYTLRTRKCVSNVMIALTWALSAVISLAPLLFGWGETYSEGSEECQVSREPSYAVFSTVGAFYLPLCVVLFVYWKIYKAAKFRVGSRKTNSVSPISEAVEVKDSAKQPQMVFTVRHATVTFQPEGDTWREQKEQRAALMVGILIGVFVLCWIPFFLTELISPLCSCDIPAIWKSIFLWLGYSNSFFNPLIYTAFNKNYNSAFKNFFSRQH", "experiment": "HTR5A agonists in cells, counter-screen for OPRM1-OPRD1 heterodimer agonist project, cell-based, luminescence (AID 504905);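 note: 0% = vehicle-treated cells and 100% = reference agonist response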", "settings": "HTR5A agonist counterscreen, at 9.3 µM, stronger effect = higher value", "values": [{"compound": "CN(CC(=O)Nc1ccc(Cl)cc1)C(=O)c1ccc(COc2ccccc2)cc1", "activation": "5.21%"}, {"compound": "O=C1N/C(=C/c2cccs2)C(=O)N1Cc1ccc(F)cc1", "activation": "27.5% (active)"}, {"compound": "CCCC(=O)NC(C)C(c1cccs1)N1CCN(c2ccccc2)CC1", "note": "(stereo unspecified)", "activation": "-1.26%"}, {"compound": "CC1CCCN(CCOCCOc2ccccc2-c2ccccc2)C1", "note": "(stereo unspecified)", "activation": "1.05%"}, {"compound": "Cc1ccc(Nc2ccccc2N)cc1", "activation": "0.79%"}, {"compound": "COc1ccc(SC[C@H](Cc2ccccc2)N2CCN(CCc3ccccc3)CCC2=O)cc1", "activation": "-1.8%"}, {"compound": "Cc1ccc(OCC(=O)Nc2ccc(NC(=O)c3cccs3)cc2)c(C)c1", "activation": "8.16%"}, {"compound": "CN(C)C(CNC(=O)Cc1ccc([N+](=O)[O-])cc1)c1ccccc1", "note": "(stereo unspecified)", "activation": "1.22%"}, {"compound": "CC(OC(=O)/C=C/c1ccccc1)C(=O)Nc1ccc(C(N)=O)cc1", "note": "(stereo unspecified)", "activation": "0.16%"}, {"compound": "COc1ccc(C(CNCC(=O)Nc2ccccc2F)N(C)C)cc1", "note": "(stereo unspecified)", "activation": "5.09%"}, {"compound": "COc1cccc(/C=N/Nc2cc(C)nc(-c3ccccc3O)n2)c1O", "activation": "0.01%"}, {"compound": "CC(c1cccnc1)N(CCN(C)C)C(=O)Nc1ccc(Cl)c(Cl)c1", "note": "(stereo unspecified)", "activation": "-6.75%"}, {"compound": "CCOC(=O)C1(CC2CCCCO2)CCN(Cc2nc(-c3cccs3)oc2C)CC1", "note": "(stereo unspecified)", "activation": "3.31%"}, {"compound": "O=C(NCc1cn2ccsc2n1)Nc1ccc(Cl)cc1", "activation": "-5.53%"}, {"compound": "Cc1ccc(S(=O)(=O)N(CC(=O)Nc2cccnc2)c2ccc(Br)cc2)cc1", "activation": "0.5%"}, {"compound": "CCC(C(=O)OCC(=O)Nc1ccc(C(=O)Nc2ccc(OC)cc2)cc1)c1ccccc1", "note": "(stereo unspecified)", "activation": "5.87%"}]}]}
